# SKKanGAS inh: SKKanGAS growth inhibition. inhibition, % at 7.5 µM. S. pyogenes SKKanGAS, kanamycin growth, BacTiter-Glo, 6 h. 1.3% of 300,000 active. AID 1662;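 active means mean replicate score, as percent of positive control median, at least 50; inconclusive means mean below 50 but one replicate at or above 50; inactive means mean and every replicate below 50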;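 further: strain carries kanamycin resistance gene driven by streptokinase promoter and grows in 40 µg/ml kanamycin; loss of luminescence reflects streptokinase promoter inhibition or plain growth inhibition; 0% = median of DMSO wells and 100% = positive control at its reference dose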
# CSC inhib: cancer stem cell inhibition. inhibition, % at 7.5 µM. cancer stem cell-like cells viability, luminescence. 1.1% of 300,000 active; in the data active means inhibition above about 75%; inconclusive means no clear call, values can overlap the other calls; tested in HMLE shEcad cells
# IEC-6 cytotox: kills IEC-6 intestinal cells in KLF5 counter-screen. 0.78% of 290,000 active. AID 1825. IEC-6 cytotoxicity, luminescence viability. inhibition, % at 5 µM; in the data active means inhibition above about 22%;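 further: 0% = plate median of test compound wells and 100% = cytotoxic reference compound wells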
# aSyn UTR inh: 5' untranslated region of α-synuclein, MLPCN primary screen | alpha-synuclein 5'UTR reporter, inhibitor activity | inhibition, % (tested at 7.5 µM) | 0.82% of 300,000 active | AID 1813; in the data active means inhibition above about 60%; inconclusive means no clear call, values can overlap the other calls;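 further: H4 neuroglioblastoma cells stably carrying SNCA 5'UTR luciferase fusion; 0% = DMSO wells and 100% = positive control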
# KLF5 inh: inhibitors of KLF5 expression. 0.23% of 290,000 active. DLD-1 KLF5 promoter-luciferase reporter, luminescence. inhibition, % at 5 µM. AID 1700;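 active means inhibition above a per-plate limit of that plate's mean compound inhibition plus 3 SD, cut at about 60% in these data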;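 further: 0% = DMSO wells and 100% = LY294002 at 200 µM; higher means less KLF5 promoter-driven luciferase light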
# Numbers without * were called inactive; u = inconclusive; x = not tested or not shown; ! = not active in a repeat. A selection: hits, their analogues and other compounds. The true share with any hit is near 3%.
SMILES,SKKanGAS inh,CSC inhib,IEC-6 cytotox,aSyn UTR inh,KLF5 inh
Cc1ccc(S(=O)(=O)Cc2cc(F)c([N+](=O)[O-])cc2[N+](=O)[O-])cc1,6.2,102.2*,2.9,5.4,-0.1
CN1C(=O)/C(=C/c2cccc(Cl)c2)Sc2ccc(C(=O)N3CCOCC3)cc21,u,12.7,-9.6,-26.0,-11.5
CCCCC(=NCCc1c(C)[nH]c2ccc(OC)cc12)C1=C(O)CC(c2ccccc2)CC1=O (centres undefined),21.4,49.0,1.3,119.1*,9.1
Cc1c(C(=O)Nc2nc(-c3ccccn3)cs2)oc2ccccc12,x,109.3*,x,x,x
COc1cccc(C(C(=O)NC2CCCC2)N(C(=O)c2ccco2)c2ccc(-n3cnnn3)c(C)c2)c1OC (centres undefined),3.8,-0.7,1.0,-1.0,-1.2
Fc1ccc2nc(Nc3nc4cc5c(cc4s3)OCCO5)sc2c1,49.5*,49.8,-3.4,-127.5,-155.1
O=C(NCCN1CCN(c2ccccc2)CC1)Nc1ccccc1Br,1.4,6.3,-6.2,8.8,-3.8
CCOc1ccc(-c2nnc(SCC(=O)Nc3ccc4c(c3)c3ccccc3n4CC)n2N)cc1,1.2,52.3,9.0,84.2*,-1.9
CCOC(=O)Cc1ccc(NC(=O)c2ccc(C(C)(C)C)cc2)cc1,3.1,46.7,10.7,103.8*,58.7
O=C1ON=C(c2ccc(Cl)cc2)/C1=C/c1ccc(O)cc1,-0.2,79.3*,-8.8,-6.5,-32.6
O=C(NCC(=O)N1CCN(S(=O)(=O)c2ccccc2)CC1)c1ccc(Br)o1,8.1,x,x,13.0,x
O=C(c1ccccc1)C(O)c1ccccc1 (centres undefined),x,-11.7,x,x,x
COc1ccc(-c2ccc3oc(-c4ccc(OC)cc4)c(C#CC4(O)CCCCC4)c3c2)cc1,31.5,77.2*,x,35.0,x
CCOC(=O)c1c(NC(C)=O)sc2c(OCC(O)CNC(C)(C)C)c(Br)ccc12 (centres undefined),-0.1,23.3,6.4,33.3,-25.0
COc1cc(C#Cc2c(-c3cncn3C)n(C)c3ccc(-c4ccc(OC)nc4)cc23)cc(OC)c1,x,84.2*,x,x,x
COc1ccccc1-c1cn[nH]c1-c1ccc(OCc2ccc(F)cc2)cc1O,51.2*,u,-8.7,-3.3,10.6
CCCCc1ccc(-c2nc(-c3ccncc3)no2)cc1,-6.2,x,-0.4,91.5*,-83.8
Cc1cccc(NC(=O)c2nc[nH]c2C(=O)N[C@@H](Cc2ccccc2)C(=O)OC(C)(C)C)c1,98.2*,-19.4,x,-14.9,x
OC1CCN(c2cc(-c3ccccc3)nc3cc(-c4ccc(F)cc4)nn23)CC1,34.6,88.3*,-0.1,4.2,-24.1
O=C(CSC(=S)N1CCCCC1)Nc1nc(-c2ccccc2)c(-c2ccccc2)o1,50.1*,14.0,4.0,10.6,6.9
CCN(CC)CCCOc1ccc(Cl)c(Cl)c1,1.0,-13.3,-10.8,17.4,-30.3
Cc1cccc(OCC(=O)Nc2c3c(nn2C(C)(C)C)CS(=O)(=O)C3)c1,11.9,-3.8,-0.5,-0.1,-3.9
COc1ccc(C(=O)/C=C/c2ccc(O)cc2)c(O)c1CC=C(C)C,88.6*,-14.9,-10.6,-41.2,-22.7
COc1ccc(S(=O)CC(=O)Nc2ccc(Cl)cc2Cl)cc1 (centres undefined),-5.9,-2.9,-1.7,-1.4,-12.2
COc1ccc(CSCCNC(=S)Nc2ccccc2)cc1Cl,62.7*,15.0,5.0,8.8,-16.8
SMILES,SKKanGAS inh,CSC inhib,IEC-6 cytotox,aSyn UTR inh,KLF5 inh
NC(=S)N=Nc1c(O)n(Cc2ccc(Br)cc2)c2ccccc12,61.3*,57.8,-4.9,64.4*,-5.3
CCC(C)(C#CCN1CCCCC1)OCCC#N (centres undefined),1.1,-11.8,1.6,5.3,0.4
COc1ccc(-c2c(-c3cc(OC)cc(OC)c3)n(C)c3ccc(-c4ccc5[nH]ccc5c4)cc23)cc1,x,14.7,x,x,x
O=C(CCSc1ccc(Cl)cc1)N1CCN(c2ccc(O)cc2)CC1,0.7,106.2*,0.1,-3.8,21.8
CCOc1ccc(-c2cc(CCCC(=O)NCCc3ccccc3)no2)cc1,-3.5,1.7,2.5,62.2*,-15.4
CCn1c(SCC(=O)N(C)CC(=O)Nc2ccc(OC)cc2)nnc1-c1ccco1,-2.0,-4.8,x,4.5,x
O=C(C(=O)N1CCN(c2ccc(F)cc2)CC1)c1cn(CC(=O)N2CCOCC2)c2ccccc12,21.2,-2.5,3.9,11.7,-2.6
CC(C(=O)NC(C)(C)C)N(C(=O)CS(=O)CC(=O)Nc1ccc(F)cc1)C1CCCC1 (centres undefined),-0.5,-13.7,-0.8,8.5,-9.0
Cc1cccc(N2CCN(C(=O)Cc3ccccc3[N+](=O)[O-])CC2)c1C,0.6,-18.3,9.6,-50.0,-72.3
Cn1cccc1C(=O)Nc1nc(-c2ccccn2)cs1,81.4*,23.7,15.5,-31.6,-149.1
O=C(N[C@H](CO)[C@H](O)c1ccc([N+](=O)[O-])cc1)C(Cl)Cl,100.9*,-1.0,x,-5.6,x
Cc1nn(-c2ccccc2)c(C)c1NC(=O)COc1cc(F)ccc1[N+](=O)[O-],x,-8.8,x,x,x
O=c1[nH]cnc2c1ncn2[C@@H]1O[C@H](CO)[C@@H](O)[C@H]1O,3.9,x,-4.1,12.7,-4.2
O=C(NCCCc1ccccc1)c1cncc(Br)c1,3.2,2.6,-1.7,-11.0,-32.5
CCc1ccc([C@@H]2CC=C(C(=O)O)[C@H](c3ccc(Cl)cc3)N2S(=O)(=O)c2ccc(C)cc2)cc1,x,79.1*,x,x,x
Cc1ccc2c(c1)=C(c1sc(N(C)c3ccc(O)cc3)nc1O)C(=O)N=2,80.3*,31.3,2.3,-68.4,-0.5
O=S(=O)(Nc1nc2ccccc2nc1Nc1cccc(S(=O)(=O)N2CCCCC2)c1)c1ccccc1,64.1*,124.1*,0.7,46.8,-38.0
Cc1c(-c2nc(N)nc(Nc3ccccc3F)n2)oc2ccccc12,x,-0.6,10.8,-178.3,-160.0
Cc1cccc(C)c1N(CC(=O)NCc1ccccc1)C(=O)c1csnn1,7.1,-6.6,-4.9,-1.2,7.0
CCOC(=O)c1ccc(N=c2sc(C(=O)OC)cc(=O)n2CCCN2CCOCC2)cc1,7.3,101.1*!,1.0,-27.8,-10.6
CCCCCCc1cc2cc(C(=O)Nc3ccccc3)c(=O)oc2cc1O,4.2,99.7*,3.0,91.7*,-43.4
O=C(N/N=C/c1cc([N+](=O)[O-])ccc1O)Nc1ccccc1,-4.0,12.8,-13.1,-17.3,-15.3
NC1CCN(c2c(F)cc3c(=O)c(C(=O)O)cn(C4CC4)c3c2Cl)C1 (centres undefined),73.9*,11.3,1.7,17.1,17.4
COc1cc(/C=C(/C#N)c2nc3ccccc3[nH]2)ccc1OCC(=O)Nc1ccccc1C,x,83.1*,-1.3,x,-2.5
Cc1ccc2c(c1)c(C)c(C)n2CC(O)Cn1nc(C)c(Br)c1C (centres undefined),58.8*,1.3,-9.7,21.9,-3.8
Cc1cc(NC(=O)COC(=O)CCS(=O)(=O)c2cc(Cl)ccc2Cl)no1,1.3,x,-2.8,5.8,-52.4
COc1ccc(-c2cc(C)no2)cc1S(=O)(=O)N1CCN(c2cccc(C)c2)C(C)C1 (centres undefined),12.9,-1.2,-0.3,14.2,-1.5
CCc1nnc(NC(=O)c2ccc(Cl)nc2)s1,12.1,-3.7,-3.1,-49.9,-77.1
CCNC(=O)[C@@H]1CCCN1C(=O)[C@H](CCCN=C(N)N)NC(=O)[C@H](CC(C)C)NC(=O)[C@@H](CC(C)C)NC(=O)[C@H](Cc1ccc(O)cc1)NC(=O)[C@H](CO)NC(=O)[C@H](Cc1c[nH]c2ccccc12)NC(=O)[C@H](Cc1cnc[nH]1)NC(=O)[C@@H]1CCC(=O)N1,-3.3,x,x,32.4,x
